Our source for the Percent Effect values is ChEMBL document CHEMBL3988442, “University of Dundee, Small-Polar-MMV Screening Library” (2021).

Assay [1] has as its target T1, Aspartate--tRNA(Asp/Asn) ligase (Mycobacterium tuberculosis (strain ATCC 25618 / H37Rv)) (UniProt P9WFW3). Further: in the data most compounds retested in dose-response had high values.
T1 sequence (whole entry): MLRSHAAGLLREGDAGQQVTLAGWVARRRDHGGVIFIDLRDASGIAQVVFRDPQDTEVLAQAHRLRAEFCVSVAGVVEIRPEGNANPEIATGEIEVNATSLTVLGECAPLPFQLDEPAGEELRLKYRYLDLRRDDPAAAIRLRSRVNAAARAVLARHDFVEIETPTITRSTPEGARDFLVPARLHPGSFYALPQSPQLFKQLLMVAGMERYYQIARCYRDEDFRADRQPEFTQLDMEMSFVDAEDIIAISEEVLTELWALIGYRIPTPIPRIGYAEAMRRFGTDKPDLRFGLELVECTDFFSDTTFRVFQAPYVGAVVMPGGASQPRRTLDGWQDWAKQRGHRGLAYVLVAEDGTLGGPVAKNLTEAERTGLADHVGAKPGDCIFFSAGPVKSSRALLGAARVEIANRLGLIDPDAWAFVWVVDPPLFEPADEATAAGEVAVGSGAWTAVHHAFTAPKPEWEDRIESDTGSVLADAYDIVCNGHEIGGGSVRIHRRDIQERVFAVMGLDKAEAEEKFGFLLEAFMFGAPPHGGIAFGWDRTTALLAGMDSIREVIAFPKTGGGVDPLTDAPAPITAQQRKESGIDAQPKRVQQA
Put plainly: Assay for Asp RNA synthetase-1 from Mycobacterium tuberculosis. The class given is functional. On the set-up: scale not given: direction of the effect not stated beside the values. As to conditions: 30 µM.

For assay [2], the target named is Shiga toxin 2 (Escherichia coli O157:H7) (UniProt P09385+P09386). Put plainly: E. coli 0.157:H7 Shiga Toxin SOP - stx2 screening assay. On the set-up: scale not given: direction of the effect not stated beside the values. To be noted: 30 µM. The class given is functional.

As for `O=C(CN1CCc2ccccc21)Nc1ccc(OC(F)F)cc1`, the Percent Effect in assay [1] was 0.418%; in assay [2], -7.39%.
For the molecule `Cc1cccc(COC[C@H]2CC[C@H]3[C@H](CCN3C(=O)CC3CC3)O2)n1`, the values for the Percent Effect in assay [1] and in assay [2] were -1.43% and 1.2%, respectively.
`CC(C)(C)n1cc(C(=O)N2CCN(Cc3ccccc3F)CC2)cn1`: the values for the Percent Effect in assay [1] and in assay [2] were -1.61% and 20.1%, respectively.
As to `c1ccc(OCCCNCCn2cccn2)cc1`, the Percent Effect was -1.5% in assay [1] and -44.6% in assay [2].
In the same order, the values of `O=C(Cc1ccc(-n2cccn2)cc1)N1CCCC(n2cccn2)C1` (centres undefined) are -2.94% and -22.3%.
In the same order, the values of `c1cnn(CC2CN(Cc3ccc(-n4ccnc4)cc3)CCO2)c1` (centres undefined) are -1.11% and -7.92%.
Turning to `O=C(C(CNCc1ccncc1)c1ccccc1)N1CCOCC1` (centres undefined), the Percent Effect in assay [1] is 11.7%; in assay [2], -69.6%.
In the same order, the values of `O=C(c1cnc(COc2ccccc2)nc1O)N1CCOCC1` are 1.28% and -10.9%.
For `COCCOc1cccc(C(=O)N2CCCC(n3ccnc3C)C2)c1` (centres undefined), the figures for the Percent Effect in assay [1] and in assay [2] were -2.52% and -16%, respectively.
As for `COc1ccc(COCC(O)CNC(=O)c2cnc(C)cn2)cc1` (centres undefined), the Percent Effect in assay [1] is 0.509%; in assay [2], -32.5%.
Turning to `CC(COc1ccc(F)cc1F)NC(=O)NCCN1CCOCC1` (centres undefined), the results for the Percent Effect in assay [1] and in assay [2] were -1.71% and -3.82%, respectively.
For `CCOc1ccccc1OC1CCN(C(=O)c2cc[nH]n2)CC1`, in that order: 0.989% and 39.1%.
As for `COCCCN1CCCN(C(C)c2nc(C3CC3)no2)CC1` (centres undefined), the Percent Effect in assay [1] is -9.76%; in assay [2] it was -23.4%.
In the case of `CC1CCCN(Cc2c(C3CCOCC3)[nH]c3ncccc23)C1` (centres undefined), the results for the Percent Effect in assay [1] and in assay [2] were 3.59% and 12.7%, respectively.
For `Cc1occc1C(=O)N1CCO[C@H]2[C@@H](Oc3ccccn3)CC[C@@H]21`, the Percent Effect in assay [1] is -0.28%; in assay [2], -16.2%.
Regarding `Cc1ccc(NC(=O)C2CSCN2C(=O)c2cc[nH]n2)c(C)c1` (centres undefined), the Percent Effect in assay [1] is -3.15%; in assay [2] it was 12%.
As for `CC(=O)N1CCCC1c1cccc(Cc2ccccc2F)n1` (centres undefined), the figures for the Percent Effect in assay [1] and in assay [2] were -0.134% and 4.04%, respectively.
